# PubChem BioAssay
# Where “and” joins values, the source holds several entries; their conditions need not be identical. Equal entries are not always repeated. Where a structure was tested more than once in an assay, its records may differ in their call. Calls of active or inactive are those of the source.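 The calls were made as follows, unless noted: active = thallium flux through the channel raised or lowered by more than 3 SD from vehicle-only wells, actives on both sides; inactive = the rest.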
# Key:
# [1] = Wnt pathway potentiators raising nuclear beta-catenin – imaging, WNT3A-conditioned medium, mouse C2C12, NPC library, primary screen (AID 1117326; in the data active = nuclear beta-catenin stimulation mostly above about 4.2%, no sharp cut-off; inactive = mostly below about 10%); settings: stronger effect = higher value
# [2] = stimulators of insulin release from INS-1E, primary screen, cell-based, 5 mM glucose, NPC library (AID 1117329;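 active = compound raises insulin release from rat beta cells at 5 mM glucose, no numeric limit stated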); settings: rat INS-1E insulin secretion, at 10 µM, stronger effect = higher value
# [3] = growth inhibition of GSK3B-pretreated HCT116 cells – cell-based, CellTiter-Glo, 0.2 to 20 µM (AID 1117336;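 active = compounds lowering colon cancer cell viability after pretreatment blocking the GSK3B kinase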); settings: HCT116 viability after GSK3B inhibitor, at 20 µM, stronger effect = higher value
# [4] = inhibition of endothelial tube formation, primary screen, imaging, VEGF stimulated, CD31 staining, tube area, NPC library (AID 1117340;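 active = compound that reduces growth-factor-driven endothelial tube area in a mixed cell culture, no cutoff stated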); settings: VEGF-stimulated ADSC/ECFC co-culture, at 10 µM, stronger effect = higher value
# [5] = GLP1 release stimulators, primary, NCI-H716, NPC library (AID 1117341;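 active = compound raises GLP1 secretion from the human gut endocrine cells, with no numeric limit stated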); settings: NCI-H716 cells, at 10 µM, stronger effect = higher value
# [6] = HCT116 colon cancer cell growth inhibition, primary screen, CellTiter-Glo luminescence, NPC library (AID 1117342;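 active = compounds that lower survival of HCT116 colon cancer cells in the luminescence readout, no numeric limit stated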); settings: at 20 µM (top of the series)
# [7] = reduced SW480 viability measured with CellTiter-Glo, NPC library, primary (AID 1117343;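 active = compounds that lower viability of the colon cancer cells in the luminescence readout, with no numeric limit stated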); settings: CellTiter-Glo luminescence; at 20 µM (top of the series)
# [8] = NPC library primary testing for decreased DLD-1 cell viability via CellTiter-Glo (AID 1117346;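 active = compounds that lower survival of DLD-1 colon cancer cells in the luminescence readout, no cutoff given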); settings: DLD-1 viability, CellTiter-Glo luminescence; at 20 µM (top of the series)
# [9] = molecular target: 6-phosphogluconate dehydrogenase, decarboxylating (Homo sapiens) (UniProt P52209); test: inhibition of human phosphogluconate dehydrogenase – biochemical, recombinant enzyme, NADPH absorbance, primary screen (AID 1159550;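 active = at least 20% inhibition of 6-phosphogluconate dehydrogenase activity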); settings: recombinant 6PGD, NADPH absorbance 341 nm; at 10 µM; stronger effect = higher value
# 6-phosphogluconate dehydrogenase, decarboxylating (Homo sapiens), sequence (P52209 whole entry, looked up): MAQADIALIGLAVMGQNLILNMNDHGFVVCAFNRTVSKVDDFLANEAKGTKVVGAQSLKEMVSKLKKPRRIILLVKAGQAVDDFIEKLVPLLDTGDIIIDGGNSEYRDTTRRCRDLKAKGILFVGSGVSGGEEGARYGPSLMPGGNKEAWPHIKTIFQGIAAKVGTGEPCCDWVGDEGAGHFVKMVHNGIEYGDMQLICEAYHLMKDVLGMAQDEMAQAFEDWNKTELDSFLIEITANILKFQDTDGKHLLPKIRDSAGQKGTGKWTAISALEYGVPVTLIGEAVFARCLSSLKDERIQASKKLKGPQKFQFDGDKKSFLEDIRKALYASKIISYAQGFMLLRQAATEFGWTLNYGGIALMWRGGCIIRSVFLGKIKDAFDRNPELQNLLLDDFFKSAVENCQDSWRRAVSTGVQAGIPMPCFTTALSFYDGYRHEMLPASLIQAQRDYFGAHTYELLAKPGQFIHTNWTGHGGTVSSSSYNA
# [10] = EMT-state selective cytotoxicity in co-culture – imaging, PC-3E GFP, TEM4-18 mCherry, primary screen (AID 1345086;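 active = compounds killing one labelled cell type while sparing the other, by normalised counts and ratio limits, not self-fluorescent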;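 as to all read-outs here: cells exposed to compound for 72 h before imaging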;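 as to red/green cell ratio (normalised): normalised mesenchymal count divided by normalised epithelial count so high means epithelial killing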); settings: PC-3E GFP / TEM4-18 mCherry co-culture, imaging cell counts, at 1 µM; for red/green cell ratio (normalised): actives lie on both sides, counts scaled to control wells, 1 = unselective
# [11] = MELAS cybrid and Rieske KO viability enhancers – cell-based, MELAS cybrids, Rieske KO mouse fibroblasts, CellTiter-Glo, primary screen (AID 1508586;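 active = mean z-score across replicates of 1.96 or higher in either the MELAS or the Rieske mutant cell line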;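 also: z relative to plate mean and SD of compound and empty wells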); settings: low glucose
# [12] = molecular target: NAD(+) hydrolase SARM1 (Homo sapiens) (UniProt Q6SZW1); test: blocking NAD cleavage by SARM1 SAM-TIR – cell lysate, NAD-Glo luminescence (AID 1508614;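 active = compound whose remaining NAD level is above about 45 nM, limit read from the data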;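 also: higher remaining NAD means stronger inhibition of SARM1 NADase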); settings: SAM-TIR HEK293T lysate NADase, at 1 µM, stronger effect = higher value
# NAD(+) hydrolase SARM1 (Homo sapiens), sequence (Q6SZW1 whole entry, looked up, the tested form may be a part): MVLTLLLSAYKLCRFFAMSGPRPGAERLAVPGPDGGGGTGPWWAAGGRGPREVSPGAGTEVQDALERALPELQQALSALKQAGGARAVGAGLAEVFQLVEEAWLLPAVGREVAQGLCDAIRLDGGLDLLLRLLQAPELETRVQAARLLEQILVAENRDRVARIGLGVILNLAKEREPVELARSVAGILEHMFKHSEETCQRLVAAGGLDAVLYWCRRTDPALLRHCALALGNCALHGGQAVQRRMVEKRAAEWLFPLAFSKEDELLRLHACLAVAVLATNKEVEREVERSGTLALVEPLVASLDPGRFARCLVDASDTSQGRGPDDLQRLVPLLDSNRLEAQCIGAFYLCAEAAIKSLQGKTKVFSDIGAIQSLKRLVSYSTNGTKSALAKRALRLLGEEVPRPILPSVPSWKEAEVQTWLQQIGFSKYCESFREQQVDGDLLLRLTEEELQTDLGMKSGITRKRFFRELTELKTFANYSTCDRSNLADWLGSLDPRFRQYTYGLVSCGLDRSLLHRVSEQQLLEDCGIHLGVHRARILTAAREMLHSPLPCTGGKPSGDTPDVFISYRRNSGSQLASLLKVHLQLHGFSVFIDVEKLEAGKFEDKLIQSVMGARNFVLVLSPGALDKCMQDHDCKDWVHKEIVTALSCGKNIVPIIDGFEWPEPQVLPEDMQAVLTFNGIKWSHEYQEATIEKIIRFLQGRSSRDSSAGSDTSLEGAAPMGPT
# [13] = molecular target: Mitogen-activated protein kinase 7 (Homo sapiens) (UniProt Q13164); test: Gal4-ERK5 driven luciferase induction – cell-based, HTS, primary screen (AID 1508626;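 active = luciferase signal above three times the same-plate solvent-only control wells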;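 also: luciferase driven by Gal4-ERK5 fusion binding five Gal4 sites before minimal TATA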); settings: HeLa Gal4-ERK5 transactivation, 18 h, at 5 µM, stronger effect = higher value
# Mitogen-activated protein kinase 7 (Homo sapiens), sequence (Q13164 whole entry, looked up, the tested form may be a part): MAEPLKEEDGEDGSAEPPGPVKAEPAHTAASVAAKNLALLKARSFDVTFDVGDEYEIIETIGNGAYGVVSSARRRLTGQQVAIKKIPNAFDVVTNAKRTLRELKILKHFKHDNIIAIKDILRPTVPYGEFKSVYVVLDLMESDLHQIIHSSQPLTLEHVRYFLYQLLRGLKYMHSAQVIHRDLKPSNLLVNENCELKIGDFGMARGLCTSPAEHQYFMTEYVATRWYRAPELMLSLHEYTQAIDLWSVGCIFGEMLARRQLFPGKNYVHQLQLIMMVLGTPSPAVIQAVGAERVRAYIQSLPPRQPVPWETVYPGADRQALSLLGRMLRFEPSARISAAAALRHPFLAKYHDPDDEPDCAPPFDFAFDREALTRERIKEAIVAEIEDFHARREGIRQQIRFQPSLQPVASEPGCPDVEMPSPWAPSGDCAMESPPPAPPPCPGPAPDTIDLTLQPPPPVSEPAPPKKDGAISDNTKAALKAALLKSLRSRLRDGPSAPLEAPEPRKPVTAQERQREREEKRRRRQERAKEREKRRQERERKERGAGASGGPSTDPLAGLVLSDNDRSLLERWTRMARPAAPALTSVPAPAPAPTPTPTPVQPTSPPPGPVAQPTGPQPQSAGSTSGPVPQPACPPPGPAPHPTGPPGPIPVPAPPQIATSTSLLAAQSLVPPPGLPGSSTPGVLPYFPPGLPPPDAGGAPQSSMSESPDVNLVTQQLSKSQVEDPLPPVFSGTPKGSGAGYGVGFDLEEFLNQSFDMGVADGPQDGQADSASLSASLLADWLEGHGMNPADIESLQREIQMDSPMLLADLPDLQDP
# F380Y = test: BK channel mutant inhibitors and activators – cell-based, U2OS BacMam, thallium flux, beta subunits, selectivity assay, profiling panel (AID 1259406); settings: U2OS BacMam BK variants, at 30 µM;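 also: initial slope of Thallos dye fluorescence rise after thallium is added; log ratio against the mean of 0.3% DMSO vehicle wells on the same plate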
# F380Y/beta2Delta = test: as above; settings: U2OS BacMam BK variants, at 30 µM
# [14] = molecular target: Calcium-activated potassium channel subunit alpha-1 (Homo sapiens) + Leucine-rich repeat-containing protein 26 (Homo sapiens) (UniProt Q12791+Q2I0M4); test: as above; settings: U2OS BacMam BK variants, F380Y/Slo1WT/gamma1, at 30 µM
# Calcium-activated potassium channel subunit alpha-1 (Homo sapiens) + Leucine-rich repeat-containing protein 26 (Homo sapiens), sequence (Q2I0M4 whole entry, looked up, one chain of several): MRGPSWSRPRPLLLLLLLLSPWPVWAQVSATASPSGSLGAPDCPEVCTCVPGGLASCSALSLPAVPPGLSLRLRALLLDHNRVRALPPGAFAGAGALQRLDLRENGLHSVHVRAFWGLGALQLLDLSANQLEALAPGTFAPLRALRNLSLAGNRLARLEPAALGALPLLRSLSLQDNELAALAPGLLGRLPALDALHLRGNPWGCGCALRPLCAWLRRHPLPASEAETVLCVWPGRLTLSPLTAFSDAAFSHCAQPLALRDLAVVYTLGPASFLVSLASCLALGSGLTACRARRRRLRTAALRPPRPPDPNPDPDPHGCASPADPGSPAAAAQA
# R275C = test: as above; settings: U2OS BacMam BK variants, at 30 µM
# R275C/beta1 = test: as above; settings: U2OS BacMam BK variants, at 30 µM
# R275C/beta2Delta = test: as above; settings: U2OS BacMam BK variants, at 30 µM
# [15] = measured here: epithelial PC-3E GFP cell survival
# [16] = measured here: mesenchymal TEM4-18 mCherry cell survival
# [17] = MELAS cybrid survival, CellTiter-Glo 48 h, stronger effect = higher value
# [18] = Rieske KO mouse fibroblast survival, CellTiter-Glo 72 h
smiles,measurement,setting,value
NC(=O)N1c2ccccc2C=Cc2ccccc21,nuclear beta-catenin stimulation,[1]; at 10 µM,1% (inactive)
same,nuclear beta-catenin stimulation,"[1]; stimulation, at 2 µM",0.9%
same,insulin secretion stimulation,[2],-1.9% (inactive)
same,viability decrease,[3],-2.95% (inactive)
same,tube area decrease,[4],0.8% (inactive)
same,GLP1 secretion stimulation,[5],4.4% (inactive)
same,inhibition of viability,[6],-18.7% (inactive)
same,viability decrease (inhibition),[7],20.2% (inactive)
same,viability decrease (inhibition),[8],-3.3% (inactive)
same,inhibition,[9],4.77% (inactive)
same,red/green cell ratio (normalised),[10],0.88 (inactive)
same,normalised cell number,[10]; [15],1.19
same,normalised cell number,[10]; [16],1.04
same,z-score,[11]; [17],2.18 (active) and 0.491 (inactive) and -0.759 (inactive)
same,z-score,[11]; [18],-0.583 and -0.0689 and -0.563
same,remaining NAD,[12],10 nM (inactive)
same,luciferase signal,[13],36 AU (inactive)
same,log fold change Tl+ flux,F380Y,-0.0389 (inactive)
same,log fold change Tl+ flux,F380Y/beta2Delta,-0.0114 (inactive)
same,log fold change Tl+ flux,[14],-0.0331 (inactive)
same,log fold change Tl+ flux,R275C,0.0472 (inactive)
same,log fold change Tl+ flux,R275C/beta1,0.00405 (inactive)
same,log fold change Tl+ flux,R275C/beta2Delta,0.0457 (inactive)
CN(C)CCCN1c2ccccc2CCc2ccccc21,nuclear beta-catenin stimulation,[1]; at 10 µM,0.8% (inactive)
same,nuclear beta-catenin stimulation,"[1]; stimulation, at 2 µM",-0.2%
same,insulin secretion stimulation,[2],5.55% (inactive)
same,viability decrease,[3],57.9% (active)
same,tube area decrease,[4],0.8% (inactive)
same,GLP1 secretion stimulation,[5],10% (inactive)
same,inhibition of viability,[6],36.7% (inactive)
same,viability decrease (inhibition),[7],70.5% (active)
same,viability decrease (inhibition),[8],-1.6% (inactive)
same,inhibition,[9],2.5% (inactive)
same,red/green cell ratio (normalised),[10],1.07 (inactive)
same,normalised cell number,[10]; [15],1.07
same,normalised cell number,[10]; [16],1.14
same,z-score,[11]; [17],-0.849 (inactive) and -0.557 (inactive)
same,z-score,[11]; [18],0.136 and -0.674
same,remaining NAD,[12],10 nM (inactive)
same,luciferase signal,[13],44 AU (inactive)
same,log fold change Tl+ flux,F380Y,0.14 (active)
same,log fold change Tl+ flux,F380Y/beta2Delta,0.118 (active)
same,log fold change Tl+ flux,[14],0.0488 (inactive)
same,log fold change Tl+ flux,R275C,0.0455 (inactive)
same,log fold change Tl+ flux,R275C/beta1,0.104 (inactive)
same,log fold change Tl+ flux,R275C/beta2Delta,0.158 (active)
Cc1ccc(Cl)c(Nc2ccccc2C(=O)O)c1Cl,nuclear beta-catenin stimulation,[1]; at 10 µM,0.5% (inactive)
same,nuclear beta-catenin stimulation,"[1]; stimulation, at 2 µM",1.2%
same,insulin secretion stimulation,[2],-1.1% (inactive)
same,viability decrease,[3],8.4% (inactive)
same,tube area decrease,[4],22.9% (inactive)
same,GLP1 secretion stimulation,[5],5% (inactive)
same,inhibition of viability,[6],35.8% (inactive)
same,viability decrease (inhibition),[7],58.5% (active)
same,viability decrease (inhibition),[8],78.5% (active)
same,inhibition,[9],7.02% (inactive)
same,red/green cell ratio (normalised),[10],0.98 (inactive)
same,normalised cell number,[10]; [15],0.92
same,normalised cell number,[10]; [16],0.9
same,z-score,[11]; [17],-0.277 (inactive) and 0.657 (inactive)
same,z-score,[11]; [18],-0.131 and 0.573
same,remaining NAD,[12],10 nM (inactive)
same,luciferase signal,[13],48 AU (inactive)
same,log fold change Tl+ flux,F380Y,0.212 (active)
same,log fold change Tl+ flux,F380Y/beta2Delta,0.243 (active)
same,log fold change Tl+ flux,[14],0.122 (active)
same,log fold change Tl+ flux,R275C,0.0346 (inactive)
same,log fold change Tl+ flux,R275C/beta1,0.34 (active)
same,log fold change Tl+ flux,R275C/beta2Delta,0.336 (active)
